High-throughput results deposited in PubChem BioAssay by Broad Institute.
miR122 inh = activators of miR-122 sensor in Huh7 cells. Huh7 psiCHECK-miR122 Renilla luciferase sensor, 48 h. activation, % at 12.5 µM. 0.14% of 340,000 active. AID 623901;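 active = mean activation of 30% or more, with every replicate also reaching 30%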;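 also: 0% = median of neutral control wells and 100% = median of positive control wells; higher luciferase signal means stronger suppression of miR-122 activity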
Active calls of the source: *. This excerpt belongs to a sample that is enriched for hits.

SMILES	miR122 inh
COC(=O)C[C@H]1CC[C@H]2[C@H](COc3ccc(NC(=O)Nc4ccccc4C)cc3C(=O)N2C)O1	-117
CCC(=O)N(C)C[C@@H]1Oc2cc(-c3cccc(C#N)c3)ccc2S(=O)(=O)N([C@@H](C)CO)C[C@@H]1C	2
C[C@@H]1CN([C@@H](C)CO)S(=O)(=O)c2ccc(C#Cc3ccncc3)cc2O[C@@H]1CN(C)C(=O)C1CCCCC1	19
C/C=C/c1ccc2c(c1)O[C@H](CN(C)C(=O)CC1CC1)[C@@H](C)CN([C@H](C)CO)S2(=O)=O	-11
COc1cccc(-c2cnc3c(c2)C(=O)N([C@H](C)CO)C[C@H](C)[C@H](CN(C)C(=O)CC2CC2)O3)c1	-16
COCC(=O)N(C)C[C@H]1Oc2cc(C#CC3CC3)ccc2S(=O)(=O)N([C@H](C)CO)C[C@H]1C	10
COCCNC(=O)C[C@@H]1CC[C@H]2[C@H](COc3ccc(NC(=O)Cc4ccccc4)cc3C(=O)N2C)O1	-107
CCC(=O)N(C)C[C@@H]1Oc2cc(-c3cccnc3)ccc2S(=O)(=O)N([C@@H](C)CO)C[C@H]1C	-19
C[C@@H]1CN([C@H](C)CO)C(=O)c2cc(C#CCC3CCCC3)cnc2O[C@@H]1CN(C)Cc1ccccn1	-14
COCC#Cc1cnc2c(c1)C(=O)N([C@@H](C)CO)C[C@H](C)[C@@H](CN(C)C(=O)Nc1c(C)noc1C)O2	-15
COc1ccc(C#Cc2ccc3c(c2)O[C@@H](CN(C)C(=O)NC2CCCCC2)[C@H](C)CN([C@@H](C)CO)S3(=O)=O)cc1	-17
COc1cccc(C(=O)Nc2ccc(C(=O)O)cc2)c1	-113
COC(=O)c1ccc2c(c1)C(C)(C)C(/C=C/c1ccc(OC)c(OC)c1OC)=[N+]2C	40*
C[C@H](O)C#Cc1ccc2c(c1)O[C@@H](CN(C)C)[C@H](C)CN([C@H](C)CO)S2(=O)=O	-5
Cc1noc(C)c1NC(=O)Nc1ccc2c(c1)CC(=O)N([C@@H](C)CO)C[C@H](C)[C@@H](CN(C)Cc1ccc(Cl)c(Cl)c1)O2	-109
C[C@H](O)C#Cc1ccc2c(c1)O[C@H](CN(C)Cc1cncnc1)[C@@H](C)CN([C@H](C)CO)S2(=O)=O	-17
COc1ccccc1S(=O)(=O)N(C)C[C@@H]1Oc2cc(/C=C/c3ccccc3)ccc2S(=O)(=O)N([C@H](C)CO)C[C@H]1C	-4
COc1cccc(C#Cc2ccc3c(c2)O[C@H](CN(C)C(=O)c2ccccn2)[C@H](C)CN([C@H](C)CO)S3(=O)=O)c1	6
CCS(=O)(=O)Nc1ccc2c(c1)C(=O)N(C)C[C@H](OC)[C@@H](C)CN[C@@H](C)CO2	-3
CC(C)c1ccc(NC(=O)C[C@H]2CC[C@H]3[C@@H](COc4ccc(NC(=O)Nc5ccc(F)c(F)c5)cc4C(=O)N3C)O2)cc1	45*
C[C@H](CO)N1C[C@H](C)[C@H](CN(C)C(=O)c2ccccc2F)Oc2ncc(-c3ccncc3)cc2C1=O	8
COc1cccc(-c2cnc3c(c2)C(=O)N([C@H](C)CO)C[C@H](C)[C@H](CN(C)Cc2cccc(C)c2)O3)c1	8
COCC(=O)N(C)C[C@@H]1Oc2cc(-c3ccccc3)ccc2S(=O)(=O)N([C@@H](C)CO)C[C@H]1C	5
CO[C@@H]1CN(C)C(=O)c2ccc(NC(=O)Nc3cccc(F)c3)cc2OC[C@@H](C)N(C)C[C@@H]1C	0
CCCNC(=O)N1C[C@H](C)[C@H](OC)CN(C)C(=O)c2cc(NS(=O)(=O)CC)ccc2OC[C@@H]1C	-24
SMILES	miR122 inh
COc1cccc(-c2cnc3c(c2)C(=O)N([C@@H](C)CO)C[C@H](C)[C@@H](CN(C)CC2CCOCC2)O3)c1	-1
CCC(=O)N1[C@H](CN(C)C(C)=O)[C@H](c2ccc(-c3cccnc3)cc2)[C@@H]1CO	43*
C[C@@H]1CN([C@@H](C)CO)S(=O)(=O)c2ccc(C#Cc3cccc(F)c3)cc2O[C@@H]1CN(C)C(=O)CN1CCOCC1	-3
CCC(=O)N(C)C[C@@H]1Oc2cc(C#C[C@@H](C)O)ccc2S(=O)(=O)N([C@@H](C)CO)C[C@@H]1C	7
CC(C)CC#Cc1cnc2c(c1)C(=O)N([C@@H](C)CO)C[C@@H](C)[C@H](CN(C)Cc1ccc(F)cc1)O2	6
C[C@@H]1CN([C@H](C)CO)S(=O)(=O)c2ccc(C#Cc3ccc(F)cc3)cc2O[C@@H]1CN(C)S(=O)(=O)c1cn(C)cn1	-47
C[C@H](CO)N1C[C@H](C)[C@@H](CN(C)C(=O)Nc2cccc(F)c2)Oc2cc(/C=C/c3ccccc3)ccc2S1(=O)=O	-16
CN1C(=O)c2cc(NC(=O)c3ccc(C(F)(F)F)cc3)ccc2OC[C@H]2O[C@H](CC(=O)NC3Cc4ccccc4C3)CC[C@@H]21	63*
C[C@@H]1CN([C@@H](C)CO)S(=O)(=O)c2ccc(C#CC3CC3)cc2O[C@H]1CN(C)C(=O)C1CC1	-27
CCOc1ccc(NC(=S)N(CCCN2CCCC2)Cc2cccn2Cc2ccc(Cl)cc2)cc1	33*
COCC#Cc1cnc2c(c1)C(=O)N([C@H](C)CO)C[C@H](C)[C@@H](CN(C)Cc1ccccc1)O2	-1
CNc1nc(NCC2CCCCC2)c2sccc2n1	43*
CN1C(=O)c2cc(NC(=O)c3cccc(F)c3)ccc2OC[C@@H]2O[C@H](CC(=O)Nc3ccccc3)CC[C@H]21	55*
O=C(C1CCOCC1)N1[C@H](CO)[C@H]2c3ccccc3NC[C@H]21	42*
CO[C@@H]1CN(C)C(=O)c2ccc(NC(C)=O)cc2OC[C@@H](C)N(S(C)(=O)=O)C[C@H]1C	-4
C[C@@H](O)C#Cc1ccc2c(c1)O[C@@H](CN(C)C(=O)c1ccncc1)[C@@H](C)CN([C@@H](C)CO)S2(=O)=O	2
NC(=O)C1CCN(C2=C(Cl)C(=O)c3ccccc3C2=O)CC1	70*
CCC(=O)N(C)C[C@@H]1Oc2cc(-c3cccnc3)ccc2S(=O)(=O)N([C@@H](C)CO)C[C@@H]1C	1
Cc1ccccc1NCN1C(=O)C2C3C=CC(C3)C2C1=O (configuration not stated)	34*
COCC#Cc1ccc2c(c1)O[C@@H](CN(C)Cc1cncnc1)[C@@H](C)CN([C@H](C)CO)S2(=O)=O	0
NC(=O)Cn1cc(/C=N\NS(=O)(=O)c2ccc(F)cc2)c2ccccc21	-135
COc1ccc(NC(=O)N(C)C[C@@H]2Oc3ncc(-c4cccc(F)c4)cc3C(=O)N([C@H](C)CO)C[C@@H]2C)cc1	5
C[C@@H]1CN([C@H](C)CO)C(=O)c2cc(-c3cccc(F)c3)cnc2O[C@H]1CN(C)Cc1ccncc1	5
COCC(=O)N(C)C[C@H]1Oc2ncc(/C=C/c3ccccc3)cc2C(=O)N([C@H](C)CO)C[C@H]1C	3
CCCC(=O)Nc1ccc2c(c1)OC[C@H](C)N(C(C)=O)C[C@H](C)[C@H](OC)CN(C)C2=O	2
CC(C)CC#Cc1cnc2c(c1)C(=O)N([C@H](C)CO)C[C@@H](C)[C@H](CN(C)C(=O)Cc1ccccc1)O2	6
COc1ccc(CN(C)C[C@@H]2OCCCC[C@@H](C)Oc3ccc(NC(=O)c4ccccc4)cc3C(=O)N([C@H](C)CO)C[C@@H]2C)cc1	-95
COc1ccc(CN(C)C[C@H]2OCCCC[C@H](C)Oc3ccc(NC(=O)Nc4ccc(C(F)(F)F)cc4)cc3C(=O)N([C@@H](C)CO)C[C@@H]2C)cc1	31*
COCC(=O)N(C)C[C@@H]1Oc2cc(-c3ccccc3)ccc2S(=O)(=O)N([C@H](C)CO)C[C@@H]1C	6
C[C@@H]1CN([C@H](C)CO)S(=O)(=O)c2ccc(C#CC3(O)CCCC3)cc2O[C@@H]1CN(C)C(=O)Nc1ccc(F)cc1	-63
